Source: PubChem (The Scripps Research Institute Molecular Screening Center)
Most compounds without a hit are left out; they make up all but 2.4% or so of the library.
CHO-K1 Ca PAM: nonselective calcium activators in parental CHO-K1 cells, primary screen, counter-screen for M1 PAM project, cell-based, Fluo-8 calcium fluorescence, full deck, 1536-well. ATP EC20; 0% at ATP EC20, 100% at ATP max. actives 0.02% (n = 360,000). activation, % at 3 µM;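 active means activation above the run cutoff, the mean activation of all test compounds plus 3 SD, cut at about 40% in these data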;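 further: peak over basal fluorescence ratio in a 140 s read after ATP addition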
CHO-K1 Ca antag: M1 antagonist counterscreen hit in parental CHO-K1 cells | ATP-induced calcium, Fluo-8 fluorescence | inhibition, % at 3 µM | actives 0.6% (n = 360,000);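 active means inhibition above a per-plate cutoff, the plate's mean sample inhibition plus 3 SD, cut at about 24% in these data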;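 further: 0% = DMSO plus EC80 ATP and 100% = DMSO alone without ATP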
M1 PAM: human M1 muscarinic receptor positive allosteric modulators, primary screen, CHO-K1 cells, Fluo-8 calcium fluorescence, 1536-well; Muscarinic acetylcholine receptor M1 (Homo sapiens), P11229; CHO-K1 hM1, ACh EC20; 0% = ACh EC20, 100% = maximal ACh; activation, % at 3 µM; actives 0.088% (n = 360,000); in the data active means activation above about 19%, passing the limit was not always enough
Target sequence (P11229 whole entry, looked up): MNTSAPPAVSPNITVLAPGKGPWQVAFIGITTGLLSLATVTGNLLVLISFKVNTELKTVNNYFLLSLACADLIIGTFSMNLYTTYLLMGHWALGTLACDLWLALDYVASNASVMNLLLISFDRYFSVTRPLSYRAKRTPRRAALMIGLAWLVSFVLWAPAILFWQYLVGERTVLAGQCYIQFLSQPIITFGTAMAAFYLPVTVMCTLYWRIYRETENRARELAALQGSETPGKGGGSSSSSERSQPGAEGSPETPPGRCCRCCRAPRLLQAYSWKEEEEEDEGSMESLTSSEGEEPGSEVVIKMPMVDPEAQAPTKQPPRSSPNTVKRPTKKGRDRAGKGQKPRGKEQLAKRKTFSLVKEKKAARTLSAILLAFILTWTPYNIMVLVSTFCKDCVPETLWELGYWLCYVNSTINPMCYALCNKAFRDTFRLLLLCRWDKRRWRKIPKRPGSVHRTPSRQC
M1 ag: human M1 muscarinic receptor agonists, primary screen, Fluo-8 calcium fluorescence, CHO-K1 cells, HTS. AID 588814, 2011. CHO-K1 hM1, agonist mode; 0% DMSO, 100% acetylcholine EC100. activation, % at 3 µM. actives 0.33% (n = 360,000);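 active means activation above the run's mean compound activation plus 3 SD, cut at about 16% in these data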;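 further: peak over basal fluorescence ratio within a 140 s kinetic read after compound addition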
CHRM1 antagonist: human M1 muscarinic receptor antagonists, primary screen, CHO-K1 cells, Fluo-8 calcium fluorescence, 1536-well; Muscarinic acetylcholine receptor M1 (Homo sapiens), P11229; AID 588852, 2011; inhibition, % at 3 µM; CHO-K1 hM1, ACh EC80 antagonist; actives 1.3% (n = 360,000);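 active means percent inhibition above its own plate's cutoff, namely the mean of that plate's compound wells plus 3 SD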;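 further: peak over basal fluorescence ratio during 140 s after agonist addition; 0% = ACh EC80 plus DMSO and 100% = DMSO alone without agonist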
M1 ag parental: counter-screen for M1 agonists: effect in parental CHO-K1 cells. Fluo-8 calcium fluorescence; scaled to maximal ATP response, vehicle zero. actives 0.48% (n = 360,000). AID 602248, 2012. activation, % at 3 µM; in the data active means activation above about 15%;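 further: untransfected CHO-K1 host cells lacking M1 receptor as counterscreen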
* marks the source's active call; other numbers are inactive results.

SMILES	CHO-K1 Ca PAM	CHO-K1 Ca antag	M1 PAM	M1 ag	CHRM1 antagonist	M1 ag parental
O=C(NCc1ccccc1C(F)(F)F)c1cccc2c1C(=O)c1ccc(N3CCC(N4CCCCC4)CC3)cc1S2(=O)=O	15.1	-0.8	-27.6	1.8	39.3*	11.2
CCCCCCC(C)OC(=O)Nc1cccc2ccccc12 (stereo not drawn)	1.8	-7.4	-1.8	-6.7	-1.3	0.1
CC(C(=O)Nc1ccc(S(=O)(=O)N2CCCC2)cc1)N1CCCC(C(N)=O)C1 (stereo not drawn)	-30.1	7.4	-16.8	-7.2	38.4*	0.4
COc1ccc(C(=O)CSc2nc3cccnc3n2C)cc1	-7.2	27.7*	-5.7	3.1	-7.9	1.4
COC(=O)CN1CCN(C(c2ccccc2)c2ccccc2)CC1	4.5	0.8	-11.0	-0.6	13.5	0.1
COc1cccc(NC(=O)c2ccc(CN3CCN(c4ccccc4)CC3)cc2)c1	18.0	-3.6	-22.3	-6.7	20.5*	1.3
COc1ccc(CN(C)C(=O)c2cc(-c3ccccc3)nc3ccc(C)cc23)c(OC)c1OC	-11.1	19.3	-8.7	-1.5	31.1	17.7*
CCCNC(=O)C1(C)CCN(C(=O)c2ccccc2OC)C1 (stereo not drawn)	-11.1	18.9	4.4	1.4	-1.6	0.6
COc1ccccc1CN(C)C(=O)c1cc(-c2cccs2)nc2ccccc12	-0.3	-3.6	-12.2	-3.9	27.5*	6.9
Cc1c(Cl)cccc1NC(=O)CNC(=O)Cc1c[nH]c2ccccc12	14.9	-15.7	9.6	-1.9	-9.5	1.0
COc1ccc(CCNc2ncnc3sc(C)cc23)cc1OC	-12.5	32.1*	-15.4	3.1	41.0*	14.1
CCOC(=O)c1c(C)nc2c(c1-c1cc(OC)ccc1OC)C(=O)c1ccccc1-2	10.8	-3.6	12.6	-4.0	-15.8	-0.1
Cc1ccc(CNC(=O)C2CCN(S(=O)(=O)c3ccc4c(c3)CC(C)N4C(=O)C3CCC3)CC2)o1 (stereo not drawn)	11.0	-11.1	-1.4	-3.4	1.1	4.9
CN(C)c1ccc(-c2ccnc3c2CC(C)(C(=O)Nc2ccc(F)c(Cl)c2)O3)cc1 (stereo not drawn)	5.6	-7.4	8.5	-4.9	-19.9	0.0
Cc1ccccc1SCC(=O)OCC(=O)Nc1sccc1C(N)=O	5.7	27.9*	-16.1	-2.3	25.7	15.5*
Cc1cc(/C=N/NC(N)=S)c(C)n1-c1ccc(Cl)cc1	4.8	3.8	-6.5	-5.5	3.2	17.9*
COc1ccc(C(C2C(=O)CC(C)(C)CC2=O)C2C(=O)CC(C)(C)CC2=O)cc1	12.3	8.8	9.0	-0.1	-0.9	19.3*
COc1cc(NC(=O)COc2cccc3c2OC(C)(C)C3)cc(OC)c1OC	-21.0	5.3	-15.5	3.2	31.9	18.3*
COc1ccc(OC)c(/C=N/NC(=O)CCN2CCN(C(c3ccccc3)c3ccccc3)CC2)c1	15.2	1.3	-26.1	-11.1	48.0*	0.1
Cc1ccc(C(=O)Nc2ccc3c(c2)nc(CCNC(=O)c2ccco2)n3C)cc1	6.6	-4.5	-4.4	-7.1	1.2	1.5
CC(=O)NC(=S)Nc1ccc(NC(=S)NC(=O)/C=C/c2ccco2)cc1	37.7	-11.2	15.5	25.1*	-6.8	11.5
Cc1ccc(-c2nc(Nc3cccc(C)c3)sc2CC(=O)O)cc1	-10.7	26.3*	4.6	0.2	0.4	1.1
Cc1cccc(C(=O)NN2C(=O)C3C(c4ccccc4)C=CC(c4ccccc4)C3C2=O)c1 (stereo not drawn)	15.5	1.2	-22.0	3.4	89.1*	1.8
CC(=O)Nc1cccc(NC(=O)CSc2nnc3ccc(-c4cccnc4)nn23)c1	-8.5	1.6	-0.3	2.4	-6.4	-0.4
O=C(Nc1cccc(F)c1)c1c(F)c(F)c(F)c(F)c1F	-6.2	24.1*	-10.1	-1.1	15.8	5.9
SMILES	CHO-K1 Ca PAM	CHO-K1 Ca antag	M1 PAM	M1 ag	CHRM1 antagonist	M1 ag parental
Cc1cccc(S(=O)(=O)C(C#N)c2nc3ccccc3nc2N2CCCC2)c1 (stereo not drawn)	-8.9	26.7*	-4.8	-1.6	19.1	0.0
CCC(C(=O)NC1CCCCC1)n1c(SCc2cccc(C)c2)nc2ccncc21 (stereo not drawn)	7.3	-9.4	-28.9	-11.3	28.1	2.0
Cc1cc(-c2ccc(C)c(S(=O)(=O)NCC3CCN(Cc4ccc(F)cc4)CC3)c2)on1	0.2	-13.7	-4.4	-3.8	-5.8	3.8
COc1ccc(CCNC(=O)CSc2nc3[nH]ncc3c(=O)n2-c2ccc(Br)cc2)cc1OC	7.5	-16.8	-4.4	24.8*	2.1	0.3
Cc1ccc(CN2C(=O)CSc3ccc(C(=O)NCCN4CCOCC4)cc32)cc1	-0.8	3.4	4.6	-5.2	-7.8	0.1
Nc1ccc2nc(CCc3ccccc3)[nH]c2c1	9.3	-3.9	-7.5	-8.8	6.5	2.8
CCc1ccc(S(=O)(=O)NCc2ccc(C(=O)NCCN(Cc3ccccc3)C(C)C)cc2)cc1	3.1	9.2	-33.4	-4.5	67.9*	6.7
COc1cccc(CNC(=O)COC(=O)CCCNC(=O)c2ccc(Cl)cc2)c1	6.3	-2.1	-5.9	-4.9	20.4	-0.8
O=C(NCCn1cc(SCC(=O)N2CCOCC2)c2ccccc21)c1c(F)cccc1F	4.1	-1.5	-4.0	-1.7	-1.1	2.7
Fc1ccccc1-c1nc(-c2ccc(-c3nn[nH]n3)cc2)no1	4.6	-9.1	18.2	2.6	-7.2	2.4
COc1ccc(Cc2nnc(SCc3nc4ccccc4c(=O)[nH]3)n2C)cc1	8.0	-19.1	-0.5	1.9	1.3	0.2
CCN(CC)CCNC(=O)c1ccc(NC(=O)c2ccc(S(=O)(=O)N3CCCC3)cc2)cc1	16.8	-28.9	-1.5	-7.8	4.6	0.7
Cc1ccc(C)c(S(=O)(=O)NCC(=O)OCC(=O)Nc2sccc2C(N)=O)c1	-14.8	-11.2	-7.2	3.7	5.8	12.6
COc1cc(/C=N/NC(=O)c2nc(-c3ccccc3)n(-c3ccccc3)n2)ccc1O	13.9	-1.3	3.4	-6.0	-2.5	1.3
O=C(NCc1cccs1)c1nc(-c2cccs2)no1	-4.8	10.4	2.1	-7.1	-1.1	0.2
O=C(Nc1cccc(S(=O)(=O)N2CCCCC2)c1)c1ccc2c(=O)n3c(nc2c1)CCCCC3	7.8	-6.2	-25.1	1.4	43.4*	10.3
COc1cc(CCC(=O)OCC(=O)Nc2sccc2C(N)=O)cc(OC)c1OC	-16.3	38.9*	-15.5	0.6	36.9*	14.0
